# Measurements from PubChem BioAssay AID504652 (National Center for Advancing Translational Sciences (NCATS), 2011).
# Values joined by “and” are separate entries in the source; they are usually repeats but may differ in a detail not shown here. Identical values can stand only once. The whole screen tested about 360,000 compounds, of which about 11,000 (3.1%) were called active. No stated cut-off is given here; in the data, active means activity change below about -30%; inactive means the rest. For the sample, actives were picked, then their nearest neighbours and some compounds at random.
# Biological target: D(1A) dopamine receptor (Homo sapiens) (UniProt P21728)
# Experiment: Antagonist of Human D 1 Dopamine Receptor: qHTS
# Conditions: HEK293 TREx D1 cells, calcium flux, dopamine EC80; at 10 µM; active compounds read low
# Summary of the method: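 Calcium flux readout: force-coupled, inducible Hek293 Trex D1 line, cells induced overnight at 30 C with tetracycline, dye-loaded 30–90 min at RT. Antagonism scored against EC80 dopamine challenge given 180 s after compound.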
# On the % scale 0 is the no-effect control and ±100 the full control effect.
# D(1A) dopamine receptor (Homo sapiens), sequence (P21728 whole entry, looked up): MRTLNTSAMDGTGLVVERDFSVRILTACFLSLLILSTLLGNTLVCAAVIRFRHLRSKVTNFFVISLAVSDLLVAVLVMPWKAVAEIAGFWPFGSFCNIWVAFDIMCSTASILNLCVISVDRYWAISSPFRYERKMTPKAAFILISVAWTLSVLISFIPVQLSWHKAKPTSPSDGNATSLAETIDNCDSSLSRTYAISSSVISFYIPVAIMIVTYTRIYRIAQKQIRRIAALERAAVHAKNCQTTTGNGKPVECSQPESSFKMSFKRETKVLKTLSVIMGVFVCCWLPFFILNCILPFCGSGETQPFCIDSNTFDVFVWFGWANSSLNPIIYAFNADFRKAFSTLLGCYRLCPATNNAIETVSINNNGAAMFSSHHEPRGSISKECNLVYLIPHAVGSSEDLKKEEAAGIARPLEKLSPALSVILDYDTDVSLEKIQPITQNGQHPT
row,SMILES,"activity change, negative = inhibition"
1,COc1cc(C2c3c(oc4ccccc4c3=O)C(=O)N2c2nc(C)c(C)s2)ccc1O (stereo not drawn),6.01% (inactive)
2,CCn1cc(CN2CCC(C(=O)Nc3cccc(-c4cccc(Cl)c4)c3)CC2)cn1,-38.6% (active)
3,CC(C)(C)NC(=O)CSc1nnc(NC(=O)CCc2ccccc2)s1,-22.4% (inactive)
4,CCOC(=O)c1ccccc1NC(=O)CCc1c(C)nc2c(c1C)c(=O)n(C)c(=O)n2C,4.81% (inactive)
5,COC(=O)c1ccccc1NS(=O)(=O)c1ccc2[nH]c(=O)[nH]c2c1,9.8% (inactive)
6,Cn1c(SCC(=O)N2CCCCC2)nc2c(c1=O)SCC2,-2.45% (inactive)
7,Cc1ccc(NC(=O)c2cccc(S(=O)(=O)N3CCCc4ccccc43)c2)nc1,3.95% (inactive)
8,Cc1nn(-c2ccccc2)c(C)c1NC(=O)COC(=O)c1cc(Cl)ccc1O,-7% (inactive)
9,CC(C)CNC(=S)Nc1ccc(F)cc1,12.4% (inactive)
10,COc1ccc(NC(=O)c2c(C)oc3c2CCCC3)cc1,-45.1% (active)
11,CCS(=O)(=O)c1nc(S(=O)(=O)c2ccc(C)cc2)c(NCc2ccc(Cl)cc2)s1,-4.62% (inactive)
12,O=C(CSc1nnc(Nc2ccccc2)s1)Nc1cccnc1Cl,-65.7% (active)
13,CCN(C(=O)Cn1cc(S(=O)(=O)N2CCN(c3ccccc3F)CC2)c2ccccc2c1=O)c1ccc(C)c(C)c1,-3.49% (inactive)
14,Cc1ccc(Nc2nnc(-c3ccc(C)c(S(=O)(=O)N4CCCCC4)c3)c3ccccc23)cc1,-4.3% (inactive)
15,CCOc1ccc(NC(=O)C(CC(C)C)N2Cc3ccccc3C2=O)cc1 (stereo not drawn),6.62% (inactive)
16,CCC(=O)N1CCc2cc(S(=O)(=O)NCCC(=O)Nc3cccc(C)c3C)ccc21,-2.16% (inactive)
17,COCCNC(=O)c1snc2ccc(Cl)cc12,-34.4% (active)
18,O=C(Cn1[nH]c(=O)c2ccccc2c1=O)Nc1cccc(-c2nnc3n2CCCCC3)c1,-31.5% (active)
19,COc1cccc(/C=C2\Sc3ccc(C(=O)NCC4CCCO4)cc3N(C)C2=O)c1 (stereo not drawn),-38% (active)
20,O=C(NCc1ccc(Cl)cc1)c1cc(=O)nc2sc(-c3ccccc3)nn12,0.956% (inactive)
21,Cc1ccc(CCn2c3c(c4ccccc42)CN(C)CC3)cn1,-37.8% (active)
22,CCOc1ccc(NC(=O)N(CC(C)C)CC(C)C)cc1,-10.6% (inactive)
23,Cc1c(C(=O)N(C)C)sc2c1c(=O)n(-c1ccc(F)cc1)c(=O)n2CC(=O)N(C)c1ccccc1,-0.832% (inactive)
24,CCOc1ccc(S(=O)(=O)N2CCC(C(=O)OCc3ccc(OC)cc3)CC2)cc1,-16.6% (inactive)

row,SMILES,"activity change, negative = inhibition"
1,Cc1ccc(C)c(S(=O)(=O)c2nnn3c2nc(N2CCOCC2)c2sccc23)c1,-17.7% (inactive)
2,CCc1ccccc1NC(=O)c1ccc2c(c1)CCN2S(C)(=O)=O,6.15% (inactive) and -13% (inactive)
3,CCN(CC(=O)NCc1ccco1)S(=O)(=O)c1ccc(F)cc1,-0.842% (inactive)
4,O=C(Nc1ccc(O)c(-c2nc3ccccc3o2)c1)c1ccc(-c2cccc(Cl)c2)o1,8.95% (inactive)
5,O=[N+]([O-])c1ccc(NCCCO)c(C(F)(F)F)c1,6.05% (inactive)
6,Cc1ccc(CNC(=O)c2cc(-c3ccccc3C)n(CC3CC(c4cccc([N+](=O)[O-])c4)=NO3)n2)cc1 (stereo not drawn),-15.8% (inactive)
7,COc1ccc(CCNC(=O)c2ccc(CSCc3ccc(C)cc3)o2)cc1OC,-24.7% (inactive)
8,CN(C(=O)CN(CCO)CC(=O)N(C)C(C)(C)Cc1ccccc1)C(C)(C)Cc1ccccc1,-97.3% (active)
9,O=C(CSc1nnc(-c2c[nH]c3ccccc23)n1-c1ccc(F)cc1)NCc1ccco1,3.17% (inactive)
10,CCc1cccc(NC(=O)CCC(=O)O)c1,-45.7% (active)
11,CCc1ccc(Oc2coc3cc(O)ccc3c2=O)cc1,-2.88% (inactive)
12,O=C(CNC1CCCCC1)NCC1(c2ccccc2)CCCC1,4.83% (inactive)
13,CC(=O)N1CCCc2cc(S(=O)(=O)N3CCC(C(=O)NCc4ccc(F)cc4)CC3)ccc21,-2.54% (inactive)
14,Cc1c(NC(=S)NCc2ccc(F)cc2)cccc1[N+](=O)[O-],-31.5% (active)
15,COc1ccccc1CNc1ccc(-c2nc(-c3ccccc3C)no2)cc1[N+](=O)[O-],-10.5% (inactive)
16,Nc1cccc(-c2cc(-c3ccccc3)nc(-c3cccc(N)c3)n2)c1,-35% (active)
17,CCN(CCCNC(=O)c1cc2c(=O)n(CC)c3ccccc3c2s1)Cc1ccccc1,11.6% (inactive)
18,COc1cc(NC(=O)c2cc(C3CC3)nc3c2c(C)nn3-c2ccccc2)cc(OC)c1,0.344% (inactive)
19,Cc1ccc2nc(NC(=O)C3CCN(S(=O)(=O)c4ccc5c(c4)oc(=O)n5C)CC3)sc2c1,-9.2% (inactive)
20,CC(C)Cc1nnc(NC(=O)CCC(=O)Nc2ccc3cn[nH]c3c2)s1,-55.6% (active)
21,Cn1c(=O)c2sccc2n2c(CCC(=O)NCc3ccccc3Cl)nnc12,-4.17% (inactive)
22,CCc1ccc(NC(=O)c2nn(-c3ccc(C)cc3)c(=O)n(C)c2=O)cc1,-19.1% (inactive)
23,CS(=O)(=O)c1ccc(-c2nnc(NC(=O)c3ccc4c(c3)OCCO4)o2)cc1,-10.1% (inactive)
24,O=C(CNC(=O)c1ccc(Cl)c(C(F)(F)F)c1)OC(C(=O)Nc1cc(C(F)(F)F)ccc1Cl)c1ccccc1 (stereo not drawn),7.72% (inactive)

row,SMILES,"activity change, negative = inhibition"
1,CN(CC(=O)NNC(=O)CNC(=O)c1ccccc1Cl)S(=O)(=O)c1ccc(Cl)cc1,-11.4% (inactive)
2,O=C(CSc1nnc(-c2ccncc2)n1-c1ccccc1)Nc1ccc(Cl)c(Cl)c1,7.05% (inactive)
3,CCn1c(=O)cc(OCC(=O)NCCCN2CCN(c3cccc(Cl)c3)CC2)c2ccccc21,-46.8% (active)
4,CC(=O)c1ccc(NC(=O)CSc2c(C(C)C)cnc3c2c(=O)n(C)c(=O)n3C)cc1,1.89% (inactive)
5,CC(=O)c1cccc(NC(=O)CSc2nc3c(c(=O)[nH]2)CCC3)c1,-6.03% (inactive)
6,CCc1ccccc1NC(=O)c1ccc(F)c(S(=O)(=O)NC2CCCCCC2)c1,-16.4% (inactive)
7,CNc1nnc(-c2ccco2)s1,-6.48% (inactive)
8,O=C(NCc1ccccc1)C1CCN(S(=O)(=O)c2ccc3[nH]c(=O)ccc3c2)CC1,16.6% (inactive)
9,CN1CCN(CCNC(=O)Nc2ccc([N+](=O)[O-])cc2)CC1,-6.04% (inactive)
10,Cc1ccc(Nc2c(-c3ccc(Cl)cc3)nc3sccn23)c(C)c1,-21.4% (inactive)
11,Cc1cn(C)c(CC(=O)NCc2ccccc2)c1C(=O)O,0.691% (inactive)
12,O=C(Nc1ccc(Oc2ccccc2)cc1)C1CCN(S(=O)(=O)c2ccc(Cl)cc2)CC1,-14.4% (inactive)
13,CCCN1CN=C(NS(=O)(=O)c2ccc(NC(C)=O)cc2)NC1,-3.05% (inactive)
14,Cc1cc(OCC(=O)Nc2ncn[nH]2)c(C)c(C)c1Br,3.31% (inactive)
15,S=C(NCc1cccs1)Nc1ccc(Cl)cc1,-26.2% (inactive)
16,COc1cc(NC(=O)c2cc([N+](=O)[O-])ccc2Br)ccc1NC(=O)c1ccco1,-45.2% (active)
17,CCc1ccccc1N1C(=O)CN(S(=O)(=O)CC)CC1(C)C(=O)NC1CCCCC1 (stereo not drawn),-10.1% (inactive)
18,COc1ccc(-c2nn(CC(=O)NC3CCCC3)c3c2cnc2ccc(F)cc23)cc1,-17.2% (inactive)
19,O=C(Cn1c(-c2cccs2)cc2ccccc21)NCCc1ccc(Cl)cc1,-2.26% (inactive)
20,Cc1nc(NC2=NC(C(=O)Nc3ccc(Cl)cc3)CC(=O)N2)nc2ccccc12 (stereo not drawn),-50.2% (active)
21,CCn1c2ccccc2c2nnc(SCC(=O)O)nc21,6.1% (inactive)
22,CNc1ccc(-c2nc(-c3ccco3)no2)cc1[N+](=O)[O-],-31.8% (active)
23,Cc1ccc(NC(=O)CN2C(=O)C(c3ccc(F)cc3)=NC23CCCCCC3)c(C)c1,2.24% (inactive)
24,Cc1ccc(C(=O)Nc2ccccc2F)cc1S(=O)(=O)N1CCOCC1,-16.7% (inactive)

row,SMILES,"activity change, negative = inhibition"
1,CCOc1cc(/C=N/O)ccc1OCc1ccccc1F,0.806% (inactive)
2,COc1ccc(C)cc1NC(=O)C(=O)NCCc1sc(-c2cccc(C)c2)nc1C,-28.6% (inactive)
3,COc1ccc(CCN2C(=O)c3[nH]nc(-c4ccccc4O)c3C2c2ccc(C)cc2)cc1OC (stereo not drawn),-3.51% (inactive)
4,Cc1ccc(OCCCCN2CCCCC2)c(Br)c1,-23.4% (inactive)
5,Cc1nc2ccn(Cc3cccs3)c(=O)c2cc1C(=O)NCc1ccc(Cl)cc1,-27.7% (inactive)
6,Cc1cc2nc(-c3ccc(NC(=O)c4cc5ccccc5o4)cc3)oc2cc1C,-20.5% (inactive)
7,CCOC(=O)C1CCCN(CC(=O)Nc2cc(C)c3c(=O)oc4ccccc4c3n2)C1 (stereo not drawn),-9.54% (inactive)
8,CCn1c(CSc2ncccn2)nnc1SCC(=O)N1c2ccccc2CC1C (stereo not drawn),-3.34% (inactive)
9,Cc1ccc(C(C[N+](=O)[O-])c2c(C)cc3ccccn23)cc1 (stereo not drawn),-51.3% (active)
10,CCCCc1nn2c(=O)cc(COC(=O)c3cccc(NC(=O)COc4ccccc4)c3)nc2s1,-12.5% (inactive)
11,O=C(CCCc1ccccc1)NCc1ccccc1,-7.61% (inactive)
12,CCOC(=O)c1ccc(N2C(=O)c3n[nH]c(-c4ccco4)c3C2c2ccc(O)cc2)cc1 (stereo not drawn),13% (inactive)
13,CC(=O)c1sc(N2C(=O)c3oc4ccccc4c(=O)c3C2c2ccc(C)cc2)nc1C (stereo not drawn),1.92% (inactive)
14,CC(NC(=O)Nc1ccccc1)c1ccccc1 (stereo not drawn),5.33% (inactive)
15,O=C(c1ccc(F)cc1)n1cc(C(=S)N2CCOCC2)c2ccccc21,-30.2% (active)
16,Cc1ccccc1NC(=O)Cn1c(=O)n(CC2CCC(C(=O)NCCc3ccccc3)CC2)c(=O)c2ccccc21 (stereo not drawn),-13.6% (inactive)
17,O=C(COc1ccc(Cl)cc1)Nc1ccc(-c2nc3cc(Cl)ccc3o2)c(O)c1,3.9% (inactive)
18,COc1ccc(C2Sc3ccccc3NC3=C2C(=O)c2ccccc23)c(OC)c1OC (stereo not drawn),-5.17% (inactive)
19,Cc1ccccc1-c1nc(SCC(=O)N(C)c2ccccc2)c2c(=O)n(C)c(=O)n(C)c2n1,8.47% (inactive)
20,O=C1CC(c2cccc(Cl)c2)CC(O)=C1C=Nc1ccccc1 (stereo not drawn),-3.8% (inactive)
21,COC(=O)[C@@H](NC(=O)Nc1cc(Cl)ccc1C)C(C)C,-41.7% (active)
